Drawing on PubChem BioAssay (EPA / NIEHS), this text covers AC50 and outcome for 19 compounds.

Results filed as inconclusive are left out. Activity calls are given as the source filed them. The calls were made as follows: active = hit-call score of the fitted dose curve at least 0.9, where 1 is the maximum; inconclusive = response in the unintended direction; inactive = score below 0.9.

What is called AC50 is the midpoint of the concentration-response curve, whichever way the signal moves.

This experiment concerns the target Cytochrome P450 2C19 (Homo sapiens) (UniProt P33261). The experiment is described as follows: NVS_ADME_hCYP2C19: NovaScreen (NVS) CYP450-related Enzyme Activity (ADME) Assay for human CYP2C19 (AID 2283113).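 As to AC50: potency for inhibition seen as loss of fluorescent signal.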 How it is done:
NVS_ADME_hCYP2C19 is a biochemical, single-readout assay that uses extracted gene-proteins from insect cells in a cell-free assay. Measurements were taken 1 hour after chemical dosing in a 96-well plate.NVS_ADME_hCYP2C19 is one of one assay component(s) measured or calculated from the NVS_ADME_hCYP2C19 assay. It is designed to make measurements of enzyme activity, a form of enzyme reporter, as detected with fluorescence intensity signals by Fluorescence technology.Data from the assay component NVS_ADME_hCYP2C19 was analyzed into 1 assay endpoint. This assay endpoint, NVS_ADME_hCYP2C19, was analyzed in the positive analysis fitting direction relative to Acetonitrile as the negative control and baseline of activity. Using a type of enzyme reporter, loss-of-signal activity can be used to understand changes in the enzymatic activity as they relate to the gene CYP2C19. Furthermore, this assay endpoint can be referred to as a primary readout, because this assay has produced multiple assay endpoints where this one serves a enzymatic activity function. To generalize the intended target to other relatable targets, this assay endpoint is annotated to the cyp intended target family, where the subfamily is xenobiotic metabolism.
Binding assays used specific radioligands (tritiated, iodinated) with non-radioactive competitive displacement ligands in agonist or antagonist protocols (as indicated) and various reference compounds and inhibitors to titrate specific binding to receptors and transporters. Most enzyme assays (CYPs, kinases, phosphatases, proteases, HDACs) used recombinant protein and specific substrates (fluorescence mostly, some colorimetric and radioactive) and inhibitors, followed by a biochemical separation of substrate and product. All assays for the biochemical HTS were initially run in duplicate at a single concentration (10 uM for CYP450 assays and 25 uM for all others). […] Each assay was run with positive and negative controls, and concurrent controls on every plate. The follow-up (secondary) screen tested active chemical-pairs in concentration series, as well as a few additional assays not tested in the primary screen, some selected negative inactives, and several cases re-run in the concentration series for confirmatory purposes.
Take `Cc1cc(SC2=C(O)C[C@@](CCc3ccc(N)cc3)(C(C)C)OC2=O)c(C(C)(C)C)cc1CO`: the AC50 is 7.64 µM (active). In the case of `CCCCC(CC)COP(=O)(OCC(CC)CCCC)OCC(CC)CCCC` (centres undefined), the result was inactive. For the compound `CC(COCC(C)OC(=O)c1ccccc1)OC(=O)c1ccccc1` (centres undefined), the AC50 was 2.27 µM (active). `CCCCCCCCCC[N+](C)(C)[O-]`: the result was inactive. Take `CC(C)c1cccc(C(C)C)c1`: the AC50 is 10 µM (active). As to `CC(=O)CC(c1ccccc1)c1c(O)c2ccccc2oc1=O` (centres undefined), the result was inactive. As to `Cc1cc(Cc2ccc(N)c(C)c2)ccc1N`, the AC50 was 7.05 µM (active). For the compound `CCc1cc(C2=C(C(=O)O)N(c3ccccc3C(F)(F)F)S(=O)(=O)c3ccccc32)cc2c1OCO2`, the AC50 is 15.8 µM (active). Still for that read-out and setting: under `CC(C)OC(=O)C(C)(C)Oc1ccc(C(=O)c2ccc(Cl)cc2)cc1` stands 4.67 µM (active); under `S=c1[nH]c2ccccc2s1`, 1.92 µM (active). For the compound `O=C(N[C@@H](c1ccccc1)[C@@H]1CCCCN1)c1cccc(C(F)(F)F)c1Cl`, the compound was called inactive.

For `CSc1ccc(Oc2ccc(S(N)(=O)=O)cc2CN(C)C)cc1C`, the AC50 was 4.05 µM (active).

Turning to `CCCCCCCCCCCCCCCCO`, the AC50 is 12.6 µM (active). Still for that read-out and setting: under `O=C1OC(c2ccc(O)cc2)(c2ccc(O)cc2)c2ccccc21` stands 0.586 µM (active). As to `CC(C)(O)c1ccc(CNC(=O)c2cccnc2Oc2ccc(F)cc2)cc1`, the AC50 was 4.26 µM (active). On the same count and under the same terms, under `CCN(CC)CCOc1ccc(C(=C(Cl)c2ccccc2)c2ccccc2)cc1` stands 2.68 µM (active) [middle of 4 runs]; under `COC(=O)[C@H]1[C@H]2C[C@@H]3c4[nH]c5cc(OC)ccc5c4CCN3C[C@H]2C[C@@H](OC(=O)c2cc(OC)c(OC)c(OC)c2)[C@@H]1OC`, 7.91 µM (active); under `CC(=O)OC1CC(C)OC(C)O1` (centres undefined), 15.1 µM (active). Turning to `CN(C)C(=O)NC1(c2ccccc2)CCN(CC[C@@]2(c3ccc(F)c(F)c3)CN(C(=O)c3ccccc3)CCO2)CC1`, the outcome was inactive.
